According to the supplement of paper PMC11732987, “Enantioselective OTUD7B fragment discovery through chemoproteomics screening and high-throughput optimisation” (Communications Chemistry, 2025):

How the values were obtained:
Experiment in all cases: log2 ratio of Biotin-Ahx-Ub-VS probe labelling (fragment/DMSO); higher = less target engagement (more negative = stronger competition), active = hit call of the paper (q ≤ 0.05, log2 ratio ≤ -1)
Details in all cases: compound concentration: 200 uM; treatment time: 3 h
[1] = biological target: T1, USP42 (UniProt Q9H9J4)
T1 sequence (whole entry): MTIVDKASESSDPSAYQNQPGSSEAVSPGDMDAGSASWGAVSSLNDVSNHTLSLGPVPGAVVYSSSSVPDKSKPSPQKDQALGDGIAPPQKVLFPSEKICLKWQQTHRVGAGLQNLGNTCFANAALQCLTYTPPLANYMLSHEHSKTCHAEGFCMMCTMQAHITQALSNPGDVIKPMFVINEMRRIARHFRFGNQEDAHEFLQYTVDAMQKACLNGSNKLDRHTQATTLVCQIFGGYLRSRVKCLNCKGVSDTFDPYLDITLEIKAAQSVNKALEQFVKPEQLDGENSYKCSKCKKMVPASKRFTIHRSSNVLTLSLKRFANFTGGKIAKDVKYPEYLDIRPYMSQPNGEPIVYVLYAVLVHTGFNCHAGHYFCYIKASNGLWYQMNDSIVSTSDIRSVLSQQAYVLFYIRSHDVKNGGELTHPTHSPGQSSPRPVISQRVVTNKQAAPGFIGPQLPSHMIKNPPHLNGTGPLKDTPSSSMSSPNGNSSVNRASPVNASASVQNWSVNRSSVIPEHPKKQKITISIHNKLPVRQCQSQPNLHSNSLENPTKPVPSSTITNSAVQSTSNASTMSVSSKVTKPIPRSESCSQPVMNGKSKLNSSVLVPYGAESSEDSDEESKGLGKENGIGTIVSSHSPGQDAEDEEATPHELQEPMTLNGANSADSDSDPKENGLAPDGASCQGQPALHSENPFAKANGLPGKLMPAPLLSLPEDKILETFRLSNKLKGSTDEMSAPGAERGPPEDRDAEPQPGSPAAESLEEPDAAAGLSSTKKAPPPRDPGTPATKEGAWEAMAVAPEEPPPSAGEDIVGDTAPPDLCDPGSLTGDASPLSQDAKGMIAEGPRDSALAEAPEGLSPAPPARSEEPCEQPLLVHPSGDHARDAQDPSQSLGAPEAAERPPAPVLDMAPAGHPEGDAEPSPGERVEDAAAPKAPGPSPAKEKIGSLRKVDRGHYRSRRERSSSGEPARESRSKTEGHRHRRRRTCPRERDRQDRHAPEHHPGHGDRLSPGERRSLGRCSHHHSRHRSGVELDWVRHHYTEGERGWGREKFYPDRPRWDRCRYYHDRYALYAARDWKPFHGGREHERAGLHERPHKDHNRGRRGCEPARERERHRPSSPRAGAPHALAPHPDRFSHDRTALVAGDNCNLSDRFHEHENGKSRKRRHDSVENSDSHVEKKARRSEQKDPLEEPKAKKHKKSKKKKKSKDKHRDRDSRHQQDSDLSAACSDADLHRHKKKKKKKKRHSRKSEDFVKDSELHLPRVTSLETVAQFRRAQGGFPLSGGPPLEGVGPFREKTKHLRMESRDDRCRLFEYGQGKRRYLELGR
Method in brief: (§1)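 Labelled DUBs from HEK293T lysate were NeutrAvidin-enriched, digested with LysC and trypsin, and run by diaPASEF LC-MS/MS. Before that, each 495 µg sample in Tris/CHAPS/IGEPAL buffer with protease inhibitors was treated in triplicate with fragment at 200 µM or vehicle for 3 h, then with Biotin-Ahx-Ub-VS at 0.5 µM final for 1 h. Values are average log2 ratios of fragment over vehicle by unpaired t-test, based on global-median-normalised Spectronaut label-free quantities from proteins with ≥2 unique peptides.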

[2] = biological target: USP46 (UniProt P62068)
Method in brief: as §1

[3] = biological target: T2, USP47 (UniProt Q96K76)
T2 sequence (whole entry): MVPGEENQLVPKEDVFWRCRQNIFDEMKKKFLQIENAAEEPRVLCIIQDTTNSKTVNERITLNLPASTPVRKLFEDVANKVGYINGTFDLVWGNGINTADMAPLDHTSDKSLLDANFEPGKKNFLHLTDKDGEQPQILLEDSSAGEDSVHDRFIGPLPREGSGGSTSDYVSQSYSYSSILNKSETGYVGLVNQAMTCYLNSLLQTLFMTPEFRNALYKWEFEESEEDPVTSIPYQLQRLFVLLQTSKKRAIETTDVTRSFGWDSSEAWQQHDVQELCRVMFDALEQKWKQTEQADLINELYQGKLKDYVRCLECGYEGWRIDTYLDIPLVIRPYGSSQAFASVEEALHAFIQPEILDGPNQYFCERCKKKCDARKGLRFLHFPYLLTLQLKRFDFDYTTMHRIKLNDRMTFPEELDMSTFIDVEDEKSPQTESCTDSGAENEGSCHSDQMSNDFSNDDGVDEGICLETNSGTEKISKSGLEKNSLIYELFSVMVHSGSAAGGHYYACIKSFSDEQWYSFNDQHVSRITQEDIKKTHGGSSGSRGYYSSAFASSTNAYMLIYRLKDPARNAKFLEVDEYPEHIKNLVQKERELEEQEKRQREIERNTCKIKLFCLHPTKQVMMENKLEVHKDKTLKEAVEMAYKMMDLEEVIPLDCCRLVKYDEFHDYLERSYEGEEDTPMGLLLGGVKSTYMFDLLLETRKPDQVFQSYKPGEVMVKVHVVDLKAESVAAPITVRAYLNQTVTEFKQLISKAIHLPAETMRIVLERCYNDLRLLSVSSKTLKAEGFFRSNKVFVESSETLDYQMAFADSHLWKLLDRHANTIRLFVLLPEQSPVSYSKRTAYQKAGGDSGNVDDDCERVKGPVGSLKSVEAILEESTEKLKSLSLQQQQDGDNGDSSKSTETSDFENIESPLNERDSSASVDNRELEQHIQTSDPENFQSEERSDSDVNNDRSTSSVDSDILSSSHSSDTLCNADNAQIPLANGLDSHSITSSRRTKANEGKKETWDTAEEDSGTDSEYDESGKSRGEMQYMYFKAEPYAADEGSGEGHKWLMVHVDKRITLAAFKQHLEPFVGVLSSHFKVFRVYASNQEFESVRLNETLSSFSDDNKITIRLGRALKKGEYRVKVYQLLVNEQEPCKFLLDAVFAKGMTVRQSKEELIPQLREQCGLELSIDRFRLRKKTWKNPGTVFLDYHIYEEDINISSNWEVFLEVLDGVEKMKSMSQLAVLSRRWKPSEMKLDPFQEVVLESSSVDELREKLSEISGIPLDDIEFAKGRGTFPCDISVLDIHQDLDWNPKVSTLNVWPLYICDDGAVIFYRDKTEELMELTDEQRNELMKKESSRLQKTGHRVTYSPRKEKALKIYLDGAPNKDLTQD
Method in brief: as §1

[4] = biological target: T3, USP48 (UniProt Q86UV5)
T3 sequence (whole entry): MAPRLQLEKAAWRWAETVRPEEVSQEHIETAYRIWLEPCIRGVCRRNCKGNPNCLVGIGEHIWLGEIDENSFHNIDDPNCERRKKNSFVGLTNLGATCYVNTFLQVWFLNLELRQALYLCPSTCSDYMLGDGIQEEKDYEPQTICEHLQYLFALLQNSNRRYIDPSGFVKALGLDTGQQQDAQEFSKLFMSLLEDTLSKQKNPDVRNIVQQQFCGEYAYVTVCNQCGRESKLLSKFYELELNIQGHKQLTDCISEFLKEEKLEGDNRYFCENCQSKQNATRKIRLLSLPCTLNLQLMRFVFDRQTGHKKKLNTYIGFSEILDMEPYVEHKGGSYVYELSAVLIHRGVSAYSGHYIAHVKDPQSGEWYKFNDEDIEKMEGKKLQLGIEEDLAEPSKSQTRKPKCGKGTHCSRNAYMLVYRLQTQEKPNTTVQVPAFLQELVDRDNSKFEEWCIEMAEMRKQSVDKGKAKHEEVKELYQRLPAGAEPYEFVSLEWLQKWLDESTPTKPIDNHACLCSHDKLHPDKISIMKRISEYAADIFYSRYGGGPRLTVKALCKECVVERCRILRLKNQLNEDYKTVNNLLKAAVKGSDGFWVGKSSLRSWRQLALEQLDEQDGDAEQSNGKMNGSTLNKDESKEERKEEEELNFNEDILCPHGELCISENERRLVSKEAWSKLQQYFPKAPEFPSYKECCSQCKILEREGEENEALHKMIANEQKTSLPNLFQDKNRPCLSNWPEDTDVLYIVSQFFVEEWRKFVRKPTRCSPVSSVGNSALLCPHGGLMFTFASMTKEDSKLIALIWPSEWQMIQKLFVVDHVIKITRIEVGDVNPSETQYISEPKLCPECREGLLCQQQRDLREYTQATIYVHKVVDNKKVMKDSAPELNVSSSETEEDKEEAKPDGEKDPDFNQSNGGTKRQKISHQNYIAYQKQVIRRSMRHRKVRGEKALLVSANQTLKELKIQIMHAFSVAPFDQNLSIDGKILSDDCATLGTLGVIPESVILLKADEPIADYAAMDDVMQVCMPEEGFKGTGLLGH
Method in brief: as §1

[5] = biological target: T4, USP5 (UniProt P45974)
T4 sequence (whole entry): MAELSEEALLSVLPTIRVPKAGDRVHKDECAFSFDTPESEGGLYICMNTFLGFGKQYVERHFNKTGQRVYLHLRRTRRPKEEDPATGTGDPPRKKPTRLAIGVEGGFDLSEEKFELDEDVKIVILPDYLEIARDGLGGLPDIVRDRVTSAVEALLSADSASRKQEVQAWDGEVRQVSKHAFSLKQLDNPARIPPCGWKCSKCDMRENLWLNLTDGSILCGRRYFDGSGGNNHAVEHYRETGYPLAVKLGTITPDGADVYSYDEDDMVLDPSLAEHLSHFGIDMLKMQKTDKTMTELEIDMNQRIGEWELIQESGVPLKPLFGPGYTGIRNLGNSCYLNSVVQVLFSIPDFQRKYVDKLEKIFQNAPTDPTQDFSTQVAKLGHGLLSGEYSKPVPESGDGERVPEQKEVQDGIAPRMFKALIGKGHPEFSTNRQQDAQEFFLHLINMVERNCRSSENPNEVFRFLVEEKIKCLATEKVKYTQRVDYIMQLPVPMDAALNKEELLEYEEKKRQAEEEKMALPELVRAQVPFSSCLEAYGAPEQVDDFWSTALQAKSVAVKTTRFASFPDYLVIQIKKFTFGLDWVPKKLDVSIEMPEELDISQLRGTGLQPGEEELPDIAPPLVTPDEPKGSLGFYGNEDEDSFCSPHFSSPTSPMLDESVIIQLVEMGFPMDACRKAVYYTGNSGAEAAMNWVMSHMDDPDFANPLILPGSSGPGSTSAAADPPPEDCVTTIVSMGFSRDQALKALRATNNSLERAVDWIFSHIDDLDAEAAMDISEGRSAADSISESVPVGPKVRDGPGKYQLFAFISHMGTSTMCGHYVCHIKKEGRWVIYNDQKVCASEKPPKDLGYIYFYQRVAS
Method in brief: as §1

[6] = biological target: USP54 (UniProt Q70EL1)
Method in brief: as §1

[7] = biological target: USP7 (UniProt Q93009)
Method in brief: as §1

[8] = biological target: T5, USP8 (UniProt P40818)
T5 sequence (whole entry): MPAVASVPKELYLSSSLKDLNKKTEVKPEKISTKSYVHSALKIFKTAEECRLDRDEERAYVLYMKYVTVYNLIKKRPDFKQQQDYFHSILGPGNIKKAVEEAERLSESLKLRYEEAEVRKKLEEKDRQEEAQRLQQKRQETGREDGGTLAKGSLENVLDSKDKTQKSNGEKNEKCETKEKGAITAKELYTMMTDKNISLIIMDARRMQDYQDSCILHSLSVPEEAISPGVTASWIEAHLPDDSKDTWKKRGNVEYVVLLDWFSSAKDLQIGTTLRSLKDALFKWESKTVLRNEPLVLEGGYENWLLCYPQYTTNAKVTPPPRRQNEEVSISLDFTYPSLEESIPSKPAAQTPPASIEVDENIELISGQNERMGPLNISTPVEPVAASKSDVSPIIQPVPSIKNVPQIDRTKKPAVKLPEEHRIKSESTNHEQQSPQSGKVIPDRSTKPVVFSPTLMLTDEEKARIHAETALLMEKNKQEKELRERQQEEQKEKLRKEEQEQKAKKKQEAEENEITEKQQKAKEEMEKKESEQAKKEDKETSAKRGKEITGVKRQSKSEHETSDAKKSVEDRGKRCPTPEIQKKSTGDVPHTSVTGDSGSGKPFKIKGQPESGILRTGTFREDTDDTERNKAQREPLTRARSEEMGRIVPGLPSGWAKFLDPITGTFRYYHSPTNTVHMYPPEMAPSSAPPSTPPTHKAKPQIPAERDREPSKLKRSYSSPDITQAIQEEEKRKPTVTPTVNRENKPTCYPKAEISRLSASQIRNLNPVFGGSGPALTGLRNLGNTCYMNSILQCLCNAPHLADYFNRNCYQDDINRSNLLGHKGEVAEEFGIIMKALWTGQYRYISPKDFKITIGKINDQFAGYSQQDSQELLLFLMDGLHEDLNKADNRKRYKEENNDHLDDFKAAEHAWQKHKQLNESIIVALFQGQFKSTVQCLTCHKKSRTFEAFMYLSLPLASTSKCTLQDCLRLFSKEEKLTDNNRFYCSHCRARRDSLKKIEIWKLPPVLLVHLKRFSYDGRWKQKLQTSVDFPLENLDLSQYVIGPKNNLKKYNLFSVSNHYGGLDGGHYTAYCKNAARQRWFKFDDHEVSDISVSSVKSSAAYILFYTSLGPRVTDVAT
Method in brief: as §1

[9] = biological target: USP9X (UniProt Q93008)
Method in brief: as §1

[10] = biological target: UniProt O00487
Method in brief: as §1

Measured: log2 ratio of Biotin-Ahx-Ub-VS probe labelling

Chain of USP7 (Q93009 whole entry, looked up): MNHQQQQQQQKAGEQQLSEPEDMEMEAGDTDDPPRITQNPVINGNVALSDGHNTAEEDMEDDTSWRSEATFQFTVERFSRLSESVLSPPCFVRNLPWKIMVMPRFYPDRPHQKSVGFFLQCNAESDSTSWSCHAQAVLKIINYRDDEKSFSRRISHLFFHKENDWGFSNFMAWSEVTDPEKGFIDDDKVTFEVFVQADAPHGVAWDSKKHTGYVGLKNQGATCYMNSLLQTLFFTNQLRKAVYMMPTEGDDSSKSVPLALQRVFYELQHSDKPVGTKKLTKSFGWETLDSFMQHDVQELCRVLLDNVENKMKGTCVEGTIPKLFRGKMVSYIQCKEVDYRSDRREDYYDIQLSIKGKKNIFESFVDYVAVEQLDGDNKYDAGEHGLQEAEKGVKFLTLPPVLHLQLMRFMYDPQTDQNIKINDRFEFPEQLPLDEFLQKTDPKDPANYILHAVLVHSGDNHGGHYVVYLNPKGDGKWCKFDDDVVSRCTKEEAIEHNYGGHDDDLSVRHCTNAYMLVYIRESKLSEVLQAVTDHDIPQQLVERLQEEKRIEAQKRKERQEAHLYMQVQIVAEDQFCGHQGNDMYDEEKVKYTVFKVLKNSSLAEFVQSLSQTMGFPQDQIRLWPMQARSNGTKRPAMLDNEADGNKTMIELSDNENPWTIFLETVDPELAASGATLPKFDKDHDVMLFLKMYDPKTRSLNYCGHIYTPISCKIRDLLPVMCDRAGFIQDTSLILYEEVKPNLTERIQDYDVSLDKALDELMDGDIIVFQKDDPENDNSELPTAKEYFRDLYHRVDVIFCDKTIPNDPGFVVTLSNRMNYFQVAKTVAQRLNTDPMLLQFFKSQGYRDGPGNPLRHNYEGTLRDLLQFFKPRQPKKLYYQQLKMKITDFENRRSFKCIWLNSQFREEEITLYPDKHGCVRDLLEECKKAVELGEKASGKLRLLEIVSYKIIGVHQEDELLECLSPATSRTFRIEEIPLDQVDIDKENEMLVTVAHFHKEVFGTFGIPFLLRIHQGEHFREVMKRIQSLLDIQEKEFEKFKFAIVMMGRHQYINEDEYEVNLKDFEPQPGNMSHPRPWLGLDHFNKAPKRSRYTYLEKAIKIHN
Chain of USP46 (P62068 whole entry): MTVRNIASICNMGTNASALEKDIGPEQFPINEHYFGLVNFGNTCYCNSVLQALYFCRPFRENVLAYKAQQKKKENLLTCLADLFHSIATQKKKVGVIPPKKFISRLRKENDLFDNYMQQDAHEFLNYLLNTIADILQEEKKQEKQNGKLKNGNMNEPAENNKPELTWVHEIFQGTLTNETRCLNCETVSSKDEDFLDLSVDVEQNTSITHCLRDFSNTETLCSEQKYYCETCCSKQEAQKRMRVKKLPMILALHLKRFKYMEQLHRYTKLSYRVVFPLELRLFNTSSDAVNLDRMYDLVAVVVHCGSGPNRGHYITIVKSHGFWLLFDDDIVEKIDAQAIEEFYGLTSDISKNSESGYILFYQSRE
Chain of USP9X (Q93008 whole entry): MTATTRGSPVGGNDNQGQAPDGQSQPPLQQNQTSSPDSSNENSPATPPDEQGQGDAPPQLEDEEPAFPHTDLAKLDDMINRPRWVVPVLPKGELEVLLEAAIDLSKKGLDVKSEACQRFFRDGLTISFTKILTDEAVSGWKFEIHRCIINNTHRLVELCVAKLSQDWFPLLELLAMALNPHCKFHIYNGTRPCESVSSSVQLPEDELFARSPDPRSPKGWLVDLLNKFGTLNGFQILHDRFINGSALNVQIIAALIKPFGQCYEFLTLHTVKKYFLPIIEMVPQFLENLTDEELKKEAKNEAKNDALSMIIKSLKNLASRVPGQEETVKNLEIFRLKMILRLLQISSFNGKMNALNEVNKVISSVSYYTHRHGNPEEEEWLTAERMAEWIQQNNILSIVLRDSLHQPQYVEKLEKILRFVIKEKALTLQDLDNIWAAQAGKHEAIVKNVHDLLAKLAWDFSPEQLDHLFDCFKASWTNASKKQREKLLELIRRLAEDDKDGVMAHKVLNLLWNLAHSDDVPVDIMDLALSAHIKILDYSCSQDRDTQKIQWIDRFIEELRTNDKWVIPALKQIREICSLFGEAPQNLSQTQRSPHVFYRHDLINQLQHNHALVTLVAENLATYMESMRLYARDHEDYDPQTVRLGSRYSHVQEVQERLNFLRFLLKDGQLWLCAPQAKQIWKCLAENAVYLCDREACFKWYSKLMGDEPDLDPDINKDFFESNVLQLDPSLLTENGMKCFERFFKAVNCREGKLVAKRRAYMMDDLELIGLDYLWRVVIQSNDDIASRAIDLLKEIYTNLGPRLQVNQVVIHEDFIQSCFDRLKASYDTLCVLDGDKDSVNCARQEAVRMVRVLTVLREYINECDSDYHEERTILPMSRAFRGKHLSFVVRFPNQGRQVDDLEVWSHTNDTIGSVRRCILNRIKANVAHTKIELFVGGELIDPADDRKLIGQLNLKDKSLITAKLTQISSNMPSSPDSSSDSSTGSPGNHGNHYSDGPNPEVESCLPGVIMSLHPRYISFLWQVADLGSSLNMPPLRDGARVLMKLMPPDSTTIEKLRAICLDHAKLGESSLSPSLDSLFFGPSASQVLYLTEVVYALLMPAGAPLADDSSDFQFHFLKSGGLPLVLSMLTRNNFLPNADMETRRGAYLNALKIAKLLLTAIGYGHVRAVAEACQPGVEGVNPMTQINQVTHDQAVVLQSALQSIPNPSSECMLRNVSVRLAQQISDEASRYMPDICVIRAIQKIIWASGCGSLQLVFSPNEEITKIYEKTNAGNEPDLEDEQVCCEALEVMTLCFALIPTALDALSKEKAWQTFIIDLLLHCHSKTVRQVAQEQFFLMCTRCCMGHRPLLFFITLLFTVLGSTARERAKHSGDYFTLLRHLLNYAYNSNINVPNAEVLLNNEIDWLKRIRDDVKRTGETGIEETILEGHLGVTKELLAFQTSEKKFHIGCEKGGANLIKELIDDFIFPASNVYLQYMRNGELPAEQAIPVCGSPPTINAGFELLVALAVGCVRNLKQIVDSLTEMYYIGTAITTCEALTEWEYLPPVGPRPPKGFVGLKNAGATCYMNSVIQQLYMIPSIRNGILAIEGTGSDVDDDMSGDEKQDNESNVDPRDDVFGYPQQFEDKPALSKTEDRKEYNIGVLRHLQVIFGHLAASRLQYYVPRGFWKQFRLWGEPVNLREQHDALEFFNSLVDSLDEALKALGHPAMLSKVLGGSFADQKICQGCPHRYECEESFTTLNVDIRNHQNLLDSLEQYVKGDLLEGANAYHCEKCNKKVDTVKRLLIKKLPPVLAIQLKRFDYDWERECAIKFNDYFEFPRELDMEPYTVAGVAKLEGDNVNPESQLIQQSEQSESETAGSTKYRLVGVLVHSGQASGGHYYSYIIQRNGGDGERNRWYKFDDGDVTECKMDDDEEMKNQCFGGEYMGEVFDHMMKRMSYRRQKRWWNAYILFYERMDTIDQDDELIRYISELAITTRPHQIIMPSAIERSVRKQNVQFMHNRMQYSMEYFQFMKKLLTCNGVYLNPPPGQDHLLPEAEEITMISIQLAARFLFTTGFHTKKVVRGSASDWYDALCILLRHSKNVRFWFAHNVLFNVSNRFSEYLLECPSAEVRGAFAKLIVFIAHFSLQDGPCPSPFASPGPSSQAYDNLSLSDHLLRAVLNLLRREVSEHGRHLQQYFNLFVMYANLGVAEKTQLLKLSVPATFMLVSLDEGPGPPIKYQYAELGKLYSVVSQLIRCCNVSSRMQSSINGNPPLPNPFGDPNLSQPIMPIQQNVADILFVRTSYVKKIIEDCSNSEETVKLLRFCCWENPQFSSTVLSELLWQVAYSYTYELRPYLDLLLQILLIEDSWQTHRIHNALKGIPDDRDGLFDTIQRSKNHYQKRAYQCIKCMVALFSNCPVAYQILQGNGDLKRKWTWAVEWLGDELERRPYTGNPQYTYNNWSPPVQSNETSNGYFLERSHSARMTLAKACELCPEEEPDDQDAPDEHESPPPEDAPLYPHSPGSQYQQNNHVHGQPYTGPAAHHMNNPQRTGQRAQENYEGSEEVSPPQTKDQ
Chain of UniProt O00487 (O00487 whole entry): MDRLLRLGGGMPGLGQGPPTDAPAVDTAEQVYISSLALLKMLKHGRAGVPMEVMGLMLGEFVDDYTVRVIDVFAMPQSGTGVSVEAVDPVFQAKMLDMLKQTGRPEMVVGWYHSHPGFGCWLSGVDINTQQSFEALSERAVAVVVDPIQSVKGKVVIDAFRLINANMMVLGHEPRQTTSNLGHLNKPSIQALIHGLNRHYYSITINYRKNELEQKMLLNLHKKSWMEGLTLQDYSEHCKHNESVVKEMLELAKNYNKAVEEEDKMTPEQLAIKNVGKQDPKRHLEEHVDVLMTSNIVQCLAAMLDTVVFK

CS(=O)(=O)N1CCCN(C(=O)CCl)CC1
inactive: [1] -0.107 | [2] 0.169 | [3] -0.733 | [4] -0.507 | [5] -0.0151 | [6] 0.239 | [7] -0.301 | [8] -0.323 | [9] -0.177 | [10] 0.0126
